Experimental data from PubChem BioAssay AID1159580 (chemical genetic matrix, 2015).
Values joined by “and” are separate entries in the source; they are usually repeats but may differ in a detail not shown here. Equal entries are not always repeated. Hit rate of the full screen: of about 5,500 compounds, about 2,000 (36%) were called active. Not shown: some 18% with an inconclusive outcome. No stated cut-off is given here; in the data, active means normalized growth mostly below about 0.91 (no sharp cut-off); inconclusive means no clear call, values can overlap the other calls; inactive means mostly above about 0.92. This is one part of the list.

Assay: chemical genetic growth profiling, strain panel (AID 1159580);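 further: tested at 20 µM; growth read once vehicle control cultures reached saturation at 30 °C; 1 = growth at the plate median or of vehicle wells; lower values mean less growth of the strain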
Conditions: S. cerevisiae deletion strains, growth OD

Measured: normalized growth

O=C(O)c1cc2cc(Cl)ccc2[nH]1
inactive: locus YAL013W, strain DEP1, hits give low values 1.01 | locus YAL021C, strain ccr4, hits give low values 0.995 | locus YAL026C, strain drs2, hits give low values 0.988 | locus YAL030W, strain snc1, hits give low values 0.989 | locus YBL061C, strain skt5, hits give low values 0.991 | locus YBR009C, strain hhf1, hits give low values 0.978 | locus YBR021W, strain FUR4, hits give low values 0.998 | locus YBR023C, strain chs3, hits give low values 0.986 | locus YBR171W, strain sec66, hits give low values 0.986 | locus YBR229C, strain ROT2, hits give low values 1.01 | locus YBR231C, strain swc5, hits give low values 0.987 | locus YBR279W, strain paf1, hits give low values 0.995 | locus YCL011C, strain gbp2, hits give low values 0.985 | locus YCL016C, strain dcc1, hits give low values 0.988 | locus YCL029C, strain bik1, hits give low values 0.983 | locus YCL061C, strain MRC1, hits give low values 0.984 | locus YCL069W, strain vba3, hits give low values 0.993 | locus YCR088W, strain abp1, hits give low values 0.975 | locus YDL005C, strain med2, hits give low values 0.987 | locus YDL035C, strain GPR1, hits give low values 1.02 | locus YDL040C, strain nat1, hits give low values 0.989 | locus YDL074C, strain BRE1, hits give low values 1.05 | locus YDL101C, strain DUN1, hits give low values 1.03 | locus YDL134C, strain PPH21, hits give low values 1.01 | locus YDL185W, strain tfp1, hits give low values 0.973 | locus YDL192W, strain arf1, hits give low values 0.989 | locus YDR001C, strain nth1, hits give low values 0.981 | locus YDR069C, strain doa4, hits give low values 0.983 | locus YDR101C, strain arx1, hits give low values 0.971 | locus YDR137W, strain rgp1, hits give low values 0.999 | locus YDR150W, strain NUM1, hits give low values 1.01 | locus YDR159W, strain sac3, hits give low values 0.977 | locus YDR162C, strain NBP2, hits give low values 1.05 | locus YDR195W, strain ref2 0.998 | locus YDR297W, strain sur2, hits give low values 0.997 | locus YDR318W, strain mcm21, hits give low values 0.984 | locus YDR334W, strain swr1, hits give low values 0.986 | locus YDR335W, strain msn5, hits give low values 0.988 | locus YDR388W, hits give low values 0.98 | locus YDR392W, strain spt3, hits give low values 0.953 | locus YDR502C, strain sam2, hits give low values 0.998 | locus YEL003W, strain gim4, hits give low values 1 | locus YEL037C, strain rad23, hits give low values 0.98 | locus YEL061C, strain CIN8 (second series), hits give low values 0.981 | locus YEL061C, strain CIN8, hits give low values 1 | locus YER015W, strain faa2, hits give low values 0.993 | locus YER016W, strain bim1, hits give low values 0.984 | locus YER110C, hits give low values 0.982 | locus YER111C, strain swi4, hits give low values 0.98 | locus YER155C, strain BEM2 (second series), hits give low values 0.972 | locus YER155C, strain BEM2, hits give low values 1.01 | locus YER167W, strain BCK2, hits give low values 1.01 | locus YFR010W, strain ubp6, hits give low values 0.986 | locus YGL078C, strain dbp3, hits give low values 0.979 | locus YGL086W, strain mad1, hits give low values 0.977 | locus YGL167C, strain pmr1, hits give low values 0.988 | locus YGL173C, strain kem1, hits give low values 0.984 | locus YGL227W, strain vid30, hits give low values 0.973 | locus YGL240W, strain doc1, hits give low values 0.984 | locus YGL248W, strain PDE1, hits give low values 1.01 | locus YGL253W, strain hxk2, hits give low values 0.994 | locus YGR078C, strain PAC10, hits give low values 1.03 | locus YGR135W, strain pre9, hits give low values 0.994 | locus YGR229C, strain SMI1, hits give low values 1.02 | locus YGR252W, strain gcn5, hits give low values 0.928 | locus YHR013C, strain ard1, hits give low values 0.973 | locus YHR027C, strain rpn1, hits give low values 0.988 | locus YHR030C, strain SLT2, hits give low values 0.997 and 0.95 | locus YHR079C, strain IRE1 (second series), hits give low values 0.984 | locus YHR079C, strain IRE1, hits give low values 0.932 | locus YHR094C, strain hxt1, hits give low values 0.984 | locus YHR129C, strain ARP1, hits give low values 1.01 | locus YHR142W, strain chs7, hits give low values 0.984 | locus YHR200W, strain rpn10, hits give low values 0.99 | locus YIL066C, strain RNR3, hits give low values 1.01 | locus YIL073C, strain SPO22, hits give low values 1.02 | locus YIL125W, strain kgd1, hits give low values 0.979 | locus YIR030C, strain dcg1, hits give low values 0.991 | locus YJL092W, strain hpr5, hits give low values 0.98 | locus YJL095W, strain BCK1 (second series), hits give low values 0.983 | locus YJL095W, strain BCK1, hits give low values 1.03 and 0.942 | locus YJL115W, strain asf1, hits give low values 0.992 | locus YJL129C, strain trk1, hits give low values 0.99 | locus YJL134W, strain LCB3, hits give low values 1.01 | locus YJL154C, strain vps35, hits give low values 0.985 | locus YJL164C, strain tpk1, hits give low values 0.99 | locus YJL166W, strain qcr8, hits give low values 0.995 | locus YJL168C, strain set2, hits give low values 0.986 | locus YJL187C, strain SWE1 (second series), hits give low values 1.02 | locus YJL187C, strain SWE1, hits give low values 0.992 | locus YJR043C, strain POL32, hits give low values 0.984 | locus YJR066W, strain TOR1, hits give low values 0.903
